Assay outcomes (PubChem)
ClpP mod: qHTS Assay for Activators of ClpP; 340,000 compounds, 1.9% hits; Potency, µM (doses to about 57.5 µM), without a hit: at the highest dose activity change, negative = active; ATP-dependent Clp protease proteolytic subunit (Bacillus subtilis (strain 168)), P80244; purified B. subtilis ClpP, FRET peptide cleavage, 20 min; active = well fitted falling curve with a large enough effect; inconclusive = small, poorly fitted or top-dose-only effect; inactive = no such curve, though single readings can be large or run the other way; also: potency is read from the fitted curve at half-maximal effect; the source files actives as falling curves though it sought activators and does not explain the sign; nearly all actives have a fitted effect of over 65% in size
Target sequence (P80244 whole entry, looked up): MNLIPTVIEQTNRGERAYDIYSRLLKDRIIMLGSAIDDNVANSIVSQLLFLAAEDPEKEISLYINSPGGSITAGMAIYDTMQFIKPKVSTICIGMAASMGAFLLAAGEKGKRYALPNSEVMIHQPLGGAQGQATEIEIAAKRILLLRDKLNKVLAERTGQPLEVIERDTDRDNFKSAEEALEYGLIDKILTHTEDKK
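Buffer: 100 mM Tris/HCl pH8, 100 mM KCl, 0.05% low protease BSA, 2.5% glycerol, 0.01% Tween-20. ClpP 10 microg/mL final; 20 min RT; delta FRET normalized to ADEP and DMSO controls.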
TDP1 cell CPT: qHTS for Inhibitors of human tyrosyl-DNA phosphodiesterase 1 (TDP1): qHTS in cells in presence of CPT; chicken DT40 Tdp1-/-;hTDP1 cells + 20 nM CPT, ATP luminescence, 48 h; Potency, µM (titrated, usually from 46.2 µM), without a hit: at the top dose activity change, negative = growth inhibition, hits mostly inhibitors; 420,000 compounds, 12% hits; AID 686979, 2013; also: potency is read from the fitted curve at half-maximal effect; % is scaled to controls: 0 for no effect and ±100 for the full control effect; nearly all actives have a fitted effect of over 55% in size
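Chicken DT40 Tdp1-/- cells complemented with human TDP1, 400 cells/well, exposed to compounds plus 20 nM camptothecin for at least 48 h at 37 C; viability read as ATP content by CellTiter-Glo luminescence.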
DRD3 antagonist: qHTS of D3 Dopamine Receptor Antagonist: qHTS | D(3) dopamine receptor (Homo sapiens), P35462 | D3R cells, DiscoveRx beta-arrestin luminescence, antagonist mode; hits give low values | max response, negative = inhibition, % | 360,000 compounds, 2.5% hits | AID 652054, 2013; in the data active = max response below about -50%; inconclusive = no clear call, values can overlap the other calls; also: % is scaled to controls: 0 for no effect and ±100 for the full control effect
Target sequence (P35462 whole entry, looked up): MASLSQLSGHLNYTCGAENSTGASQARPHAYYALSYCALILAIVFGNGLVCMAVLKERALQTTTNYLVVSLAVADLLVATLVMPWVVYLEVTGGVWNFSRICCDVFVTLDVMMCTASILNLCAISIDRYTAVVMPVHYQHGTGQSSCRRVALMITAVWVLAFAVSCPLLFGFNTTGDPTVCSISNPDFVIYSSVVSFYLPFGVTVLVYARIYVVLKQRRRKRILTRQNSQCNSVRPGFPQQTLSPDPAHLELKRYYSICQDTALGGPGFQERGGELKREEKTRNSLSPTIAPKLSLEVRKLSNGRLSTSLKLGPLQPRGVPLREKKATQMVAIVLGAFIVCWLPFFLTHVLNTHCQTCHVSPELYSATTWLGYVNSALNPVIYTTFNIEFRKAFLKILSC
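Cells plated overnight at 1500 cells/well, then exposed to library compounds with dopamine controls for 90 minutes at 37 degrees C. DiscoveRx reagent added for 30–60 minutes at room temperature; luminescence read, quantitative HTS format.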
DRD3 agonist: qHTS of D3 Dopamine Receptor Agonist: qHTS; D(3) dopamine receptor (Homo sapiens), P35462; D3R DiscoveRx beta-arrestin cells, luminescence, 90 min; max activation, %; 410,000 compounds, 0.58% hits; AID 652048, 2013; in the data active = max activation above about 30%; also: 0% is about no effect
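Agonist-mode cell screen: cells plated at 1500/well and incubated overnight at 37 °C, then exposed to library compounds for 90 min at 37 °C. Detection reagent was added for 30–60 min at room temperature, and luminescence was read.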
IL-1B inflam inh: qHTS for Inhibitors of Inflammasome Signaling: IL-1-beta AlphaLISA Primary Screen | activity change, % at 57.5 µM | THP-1 LPS/ATP IL-1B secretion, AlphaLISA, 16 h; hits give low values | AID 743279, 2014 | 360,000 compounds, 4.7% hits; in the data active = activity change below about -50%; inconclusive = mostly about -30% to -49%; also: % is scaled to controls: 0 for no effect and ±100 for the full control effect
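THP-1 cells pretreated 1 hr with compounds (up to 57.5 uM final), then stimulated with LPS (250 ng/mL final) plus ATP (1.25 mM final); secreted IL-1B measured by AlphaLISA after 16 hr, decreased signal indicating inhibition.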
DT40 TDP1 no CPT: qHTS for Inhibitors of human tyrosyl-DNA phosphodiesterase 1 (TDP1): qHTS in cells in absence of CPT; AID 686978, 2013; Potency, µM (series often up to 46.2 µM), without a hit: at the top dose activity change, negative = growth inhibition, most hits filed as inhibitors; DT40 Tdp1-/- hTDP1 cells, no CPT, ATP luminescence, 48 h; 420,000 compounds, 15% hits; also: potency is read from the fitted curve at half-maximal effect; % is scaled to controls: 0 for no effect and ±100 for the full control effect; nearly all actives have a fitted effect of over 55% in size
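Camptothecin absent (DMSO only). Human TDP1-complemented DT40 knockout cells, 400 cells/well, 37 °C for minimum 48 hr; ATP measured via CellTiter-Glo, 30 min dark incubation, luminescence.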
Numbers without * were called inactive; ? = inconclusive; . = no result shown; [ ] = dose if it differs, or a comment. A selection: hits, their analogues and other compounds. The true share with any hit is near 21%. Unless noted, calls follow the shape of the dose curve; as a rule, active = well fitted inhibition curve with a large enough effect; inconclusive = small, poorly fitted or top-dose-only effect; inactive = flat fitted curve, though single readings scatter.

SMILES | ClpP mod | TDP1 cell CPT | DRD3 antagonist | DRD3 agonist | IL-1B inflam inh | DT40 TDP1 no CPT
COc1cccc(-c2nnc(SCCC(=O)O)n2C)c1 | -1% | 5% | -3 | -1 | -8 | 2%
CCOCCCNC(=O)CN1C(=O)c2ccccc2Sc2ncccc21 | -1% | -5% | -11 | -9 | 0 | -3%
Cc1cc(C)n2cc(CSc3nc4cc(Cl)ccc4o3)nc2n1 | -29% | -21% | -51* | -1 | 17 | -22%
COc1ccc([C@H]2CC(=O)C=C(c3ccc(OC(F)(F)F)cc3)C2)cc1 | 0% | ? | ? | -14 | -17 | ?
COc1cc(OC)c2c(-c3cccc(-c4ccc(CO)cc4)c3)cc(=O)oc2c1 | ? | 1.3µM* | -9 | -11 | 5 | 0.58µM*
CSc1ccc(N2CCN(CCCNC(=O)Nc3ccccc3F)CC2)cc1 | 0% | ? | ? | 31* | -22 | ?
Cc1ccc(S(=O)(=O)N(C)C)cc1NC(=O)CN1C(=O)NC2(CCc3ccccc32)C1=O (configuration not stated) | -1% | 1% | 23 | 6 | -2 | 7%
Cc1nc(NC(=O)c2ccc(Cl)cc2)sc1Cc1ccc2c(c1)OCO2 | . | 4.1µM* | -2 | 3 | -7 | 3.7µM*
CCOC(=O)C(=Cc1c[nH]c2ccc(S(=O)(=O)N(C)C)cc12)C(=O)OCC | . | ? | -15 | -5 | -101* | 16µM*
S=C(NCCCc1ccccc1)NC1CCCCC1 | -1% | ? | ? | -17 | -89* | ?
CCCn1nc(C(=O)Nc2ccc(S(=O)(=O)Nc3ncccn3)cc2)c2ccccc2c1=O | . | -26% | 6 | -1 | 24 | -13%
O=C(NCCn1cc(SCc2cccc(F)c2)c2ccccc21)c1cccc(C(F)(F)F)c1 | -2% | ? | . | 1 | . | 16µM*
O=C(CN1Cc2ccccc2C1=O)Nc1ccc2c(c1)OCCO2 | 2% | 15% | 4 | 2 | -8 | 4%
O=C(COC(=O)c1ccccc1O)NCc1ccc2c(c1)OCO2 | ? | 6% | 21 | 5 | 9 | ?
COC(=O)C1=CN(c2cccc(C)c2)C=C(C(=O)OC)C1c1cc(OC)c(O)c([N+](=O)[O-])c1 | 0% | ? | -84* | -5 | -3 | ?
CCC1(c2ccccc2)NC(=O)N(CC(=O)NC2CCCCCC2)C1=O (configuration not stated) | 1% | 4% | 7 | 4 | 17 | 8%
CCOc1ccc(-c2cnc(NCc3ccc(C(F)(F)F)cc3)n2C)cc1 | -2% | 5.2µM* | . | -31 | . | 5.8µM*
CC(C)c1c(C(=O)N/N=C/c2cccnc2)nnn1-c1nonc1N | . | 4% | 1 | 0 | -4 | ?
Cc1nc2ccc(NC(=O)c3cccc(S(=O)(=O)N(C)c4ccccc4)c3)cc2s1 | -17% | 3.7µM* | 33 | -7 | 37 | 6.5µM*
CCOC(=O)c1nn(-c2ccc(OCC)cc2)c(C)c1C(C)=O | -7% | 7% | 13 | 5 | 12 | 10%
COc1cc(O)c(C(CC(=O)N2CCCCC2)c2ccc(N(C)C)cc2)c(OC)c1 (configuration not stated) | 1% | 0% | 16 | 10 | -13 | -21%
O=C(COc1ccccc1)N/N=C/c1ccc2c(c1)OCO2 | . | 10% | 2 | -6 | -21 | -36%
O=S(=O)(/N=C(/Sc1ccccc1)c1ccccc1)c1ccccc1 | -2% | 8.2µM* | ? | -6 | -104* | 15µM*
O=C(Nc1ccc2c(c1)OCCO2)C(c1ccnc2ccccc12)n1c(=O)c(-c2ccco2)nc2ccccc21 (configuration not stated) | -19% | 7.3µM* | 0 | 2 | 5 | 15µM*
O=C(Nc1ccccc1)C1=C(O)CC(c2ccoc2)CC1=Nc1ccccc1 (configuration not stated) | 0% | ? | -12 | -8 | 6 | ?
SMILES | ClpP mod | TDP1 cell CPT | DRD3 antagonist | DRD3 agonist | IL-1B inflam inh | DT40 TDP1 no CPT
CCOC(=O)CNS(=O)(=O)c1cc(-c2nnc(Nc3cccc(O)c3)c3ccccc23)ccc1C | -11% | ? | . | -7 | . | ?
Cc1ccc(SC[C@H](CC(C)C)N2CCN(CCc3ccccc3)CCC2=O)cc1 | 1% | ? | -11 | -28 | 26 | ?
COC(=O)N1CCC2(CC1)CN(C(=O)Nc1ccc(OC)cc1)C2 | . | 7% | . | . | . | -1%
Cc1ccc(C(=O)Nc2ccc3c4c(cccc24)CC3)cc1[N+](=O)[O-] | 1% | ? | -6 | -5 | -13 | ?
CCN1C(=O)[C@H]2[C@@H](c3ccc(-c4ccc(C(C)=O)cc4)c(OC)c3)N3CCCC[C@@]3(C(=O)OC)[C@H]2C1=O | -7% | 23µM* | -28 | -21 | -14 | 16µM*
Cc1ccn2c(-c3csc(NCc4ccco4)n3)c(C)nc2c1 | -8% | 15µM* | 0 | -8 | -20 | 18µM*
COc1ccc(-c2nc3ccc(C)cn3c2Nc2ccc3c(c2)OCO3)cc1 | ? | -15% | . | 3 | . | 5%
COC(=O)C1=C(C)NC(C)=C(C(=O)OC)C1C(=O)OCCN1C(=O)c2ccccc2C1=O | 7.1µM* | 22% | 11 | 4 | 39 | -26%
CCOc1ccc(NC(=O)CNC(=O)c2ccc([N+](=O)[O-])cc2)cc1 | 0% | ? | 13 | 0 | 1 | -19%
Clc1cc(-c2ccccc2)nc(-c2ccccc2)n1 | -5% | ? | ? | -19 | -52* | -21%
Cc1cc(F)ccc1S(=O)(=O)N1CCCOC1CNC(=O)C(=O)NCCc1c[nH]c2ccccc12 (configuration not stated) | -2% | 16µM* | 30 | 3 | ? | ?
O=C(/C=C/c1c(Cl)nc2ccccn12)N1CCCCC1 | . | -24% | -14 | -17 | -7 | ?
CCCCN(c1ccccc1)c1ncnc2c1cnn2-c1ccc(Cl)cc1 | ? | 16µM* | . | -8 | . | 18µM*
O=C(Cn1c(=O)n(Cc2ccco2)c(=O)c2cccnc21)Nc1ccccc1F | -2% | -28% | . | -2 | . | ?
Cc1ccccc1-n1ncc2c1CC(C)(C)CC2NC(=O)C1=CC(=O)CC(C)(C)O1 (configuration not stated) | 0% | ? | -1 | 1 | 34 | ?
O=C(CC1SC(=O)N(c2ccccc2)C1=O)Nc1cccc2ccccc12 (configuration not stated) | . | 3.3µM* | 6 | 8 | 0 | 5.2µM*
